Hits are enriched below; roughly 2.8% of the tested compounds scored in any of these assays.
HEK293 tox: cytotoxicity in counter-screen for GLP-1R inverse agonists. HEK293 cAMP-luciferase reporter cells, luminescence, 24 h. Potency, µM (doses to about 38.3 µM), for the others: at the top dose activity change, negative = inhibition, actives largely listed as inhibitors. 0.13% of 410,000 active. AID 624418;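 note: loss of luciferase light is scored as toxicity; % is set by controls: 0 for no effect and ±100 for the full control effect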
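1536-well qHTS counterscreen of the MLSMR; 200 cells/uL, 12 h pre-incubation, 23 nL cpd, 24 h at 37 deg C 5% CO2, luciferase detection reagent, 12 min RT, luminescence. Inhibition = undesired.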
BRCA1 expr up: increases BRCA1 expression; Potency, µM (doses to about 46.1 µM), for inactives: at the highest dose activation, actives largely listed as activators; 1.1% of 380,000 active; AID 624202; MCF7-BRCA1-FFLuc reporter, luminescence, 48 h; response scale: scaled: vehicle 0%, 10 µM genistein 100%; note: nearly all actives have a fitted effect of over 80% in size
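Luminescence from a BRCA1-driven firefly luciferase in MCF7 cells was the read-out, taken 15 min after substrate addition following 48 h compound exposure at 37 °C. Data were normalized to a 10 microM genistein control and DMSO vehicle.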
GLP1R inv ag: GLP-1 receptor (human) inverse agonism; P43220; HEK293 GLP-1R CRE-luciferase, luminescence, 24 h; GLP-1R form is constitutively active; Potency, µM (top dose mostly 38.3 µM), for inactives: at the top dose activity change, negative = inhibition, most hits filed as inhibitors; 1.6% of 410,000 active; AID 624417; note: % is set by controls: 0 for no effect and ±100 for the full control effect; nearly all actives have a fitted effect of over 55% in size
Target sequence (P43220 whole entry, looked up): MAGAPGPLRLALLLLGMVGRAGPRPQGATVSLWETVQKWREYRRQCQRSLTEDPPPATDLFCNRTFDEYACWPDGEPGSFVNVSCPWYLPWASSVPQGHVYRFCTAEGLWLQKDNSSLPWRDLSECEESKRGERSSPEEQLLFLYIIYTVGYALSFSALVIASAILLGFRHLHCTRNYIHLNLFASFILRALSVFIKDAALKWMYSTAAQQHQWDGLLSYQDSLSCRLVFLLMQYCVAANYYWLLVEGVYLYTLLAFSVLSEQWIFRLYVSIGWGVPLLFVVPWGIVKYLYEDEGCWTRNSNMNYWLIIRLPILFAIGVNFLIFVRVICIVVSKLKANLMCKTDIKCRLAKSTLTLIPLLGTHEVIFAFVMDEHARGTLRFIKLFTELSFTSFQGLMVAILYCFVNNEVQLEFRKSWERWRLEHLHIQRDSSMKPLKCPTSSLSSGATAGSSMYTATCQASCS
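qHTS in 1536-well format: reporter HEK293 cells expressing constitutive GLP-1R activity in DMEM + 10% Nu serum, 24 hr with compounds at 37 deg C, luminescence read after 12 min with detection reagent.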
Mito fusion act: blocks mitochondrial division or promotes mitochondrial fusion | S. cerevisiae fusion-defective mutant growth rescue, CellTiterGlo 48 h | AID 485298 | 0.23% of 320,000 active | Potency, µM (series often up to 46.1 µM), for the others: at the top dose growth rescue (activation), actives largely listed as activators; note: % of control where 0% means no effect; nearly all actives have a fitted effect of over 45% in size
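Read-out: ATP-based luminescence (CellTiterGlo, 10 min ambient) reporting growth of fusion-defective ts yeast after 48 hours at 37C on glycerol/ethanol YPEG medium in the presence of compound.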
GLP-1R agonist: activates the human GLP-1 receptor; Potency, µM (highest dose often 45.6 µM), without a hit: at the highest dose activation, most hits filed as activators; P43220; HEK293 GLP-1R CRE-luciferase, luminescence, 4-6 h; cells express a hypersensitive GLP-1R form; 0.007% of 380,000 active; note: % of control where 0% means no effect
* = called active by the depositor; ? = inconclusive; / = no result given; ! = a repeat was not active; [ ] = remark or other dose. Calls come from the whole dose curve; as a rule, active = well fitted curve in the direction sought with a large enough effect; inconclusive = small, poorly fitted or top-dose-only effect, or another doubt; inactive = no such curve, though single readings can be large; an effect the other way counts as inactive or inconclusive. Potency is the fitted concentration of half-maximal effect.

SMILES	HEK293 tox	BRCA1 expr up	GLP1R inv ag	Mito fusion act	GLP-1R agonist
Cc1nc2ccc(C(C(F)(F)F)(C(F)(F)F)C(F)(F)F)cc2[nH]1	-6%	-24%	?	-9%	-2%
CC(C)[C@H](NC(=O)c1ccccc1)C(=O)N1CCc2ccccc21	-1%	-17%	?	-1%	4%
COC(=O)COc1ccc(-c2nccc(-c3ccccn3)n2)cc1	-11%	-46%	45%	-13%	15%
CCN(Cc1nc2cc(Cl)ccc2c(=O)[nH]1)C(=O)COc1ccccc1Cc1ccccc1	?	-44%	?	-2%	3%
Cc1ccc(C(C)C)cc1S(=O)(=O)NC1CC(C)(C)NC(C)(C)C1	-15%	-20%	8.9µM*	0%	4%
Clc1ccc2c(c1)c1cc(Cl)ccc1n2CN1CCOCC1	6%	-20%	5µM*	5%	-4%
Cc1c(C(=O)O)cccc1-c1ccc(/C=N/Nc2ccc(Br)cc2)o1	-8%	28%	?	20µM*	-1%
CCSc1nc2ccccc2n1Cc1cccc([N+](=O)[O-])c1	3%	-5%	11µM*	-1%	20%
CCN1C(=O)[C@H]2[C@@H](c3ccc(OC)cc3)N[C@]3(CCCN(Cc4ccc(C(F)(F)F)cc4)C3=O)[C@H]2C1=O	0%	-12%	0%	/	0%
O=C(NCC1CCCO1)C(c1cccs1)N(Cc1cccs1)C(=O)c1ccc(-c2ccccc2)[nH]1 (centres undefined)	-17%	-77%	?	16µM*	-3%
CCc1ccc(NC(=O)C(=O)c2cn(CC(=O)N3CCCCC3)c3ccccc23)cc1	-6%	1%	?	23%	1%
Cc1ccc(Cc2c(C3CCCCC3)nc3c4ccccc4ccn23)cc1	-1%	3%	-31%	/	3%
O=C(NCCc1ccc(F)cc1)Nc1ccc([N+](=O)[O-])cc1	-21%	37%	4µM*	2%	-3%
COC(=O)c1c(-c2ccc(S(C)(=O)=O)cc2)sc2cc(OC)ccc12	4%	6.3µM*	20%	/	1%
Cc1cccc(Cc2nnc(CCC(=O)N(C)CCc3ccccc3)o2)c1	1%	3.5µM*	17%	7%	-4%
Cn1c(SCC(=O)NC2CC2)nnc1-c1ccccc1Cl	-11%	0%	12%	0%	-1%
CC1(C)Cc2cccc(OCC(=O)N3CCN(c4cccc(C(F)(F)F)c4)CC3)c2O1	-6%	-28%	10µM*	-2%	0%
Brc1ccc(-c2nnc(Cc3ccccc3)o2)cc1	3%	11µM*	?	3%	?
CCOP(=O)(Cc1ccc(C(C)(C)CC(C)=O)o1)OCC	1%	-20%	3%	-4%	-6%
Cc1ccc(CNC(=O)COC(=O)c2ccc(S(=O)(=O)N3CCCCCC3)cc2)cc1	3%	7%	9%	5%	10%
O=C(Nc1ccc(C(=O)O)cc1)/C(=C\c1ccc2c(c1)OCO2)NC(=O)c1ccc(Br)o1	-3%	-6%	-3%	-2%	0%
CC(C)CN(CC(C)C)C(=S)NC1CCCCC1	10µM*	-22%	?	-6%	2%
O=C(NCc1ccco1)C(c1cccs1)N(C(=O)C1COc2ccccc2O1)c1cccc(O)c1 (centres undefined)	-18%	0%	11µM*	-5%	-21%
CCn1c(=NC(=O)CSC(C)=O)sc2cc(F)ccc21	10%	-43%	-3%	1%	-35%
COC1OCC(O)C(OC(=O)c2ccccc2)C1OC(=O)c1ccccc1 (centres undefined)	-19%	-3%	?	/	6%
SMILES	HEK293 tox	BRCA1 expr up	GLP1R inv ag	Mito fusion act	GLP-1R agonist
C/C(=N\NC(=S)NC1CCCCC1)c1c(F)cccc1F	?	0%	4µM*	-4%	18%
Cc1ccc(S(=O)(=O)CCC(=O)OCC(=O)Nc2cc(S(=O)(=O)N3CCOCC3)ccc2C)cc1	2%	-1%	1%	-2%	-10%
CC(C)(C)c1cc(C(=O)NNc2cccc(Cl)c2)n(Cc2ccccc2)n1	6%	-12%	1.3µM*	-2%	-1%
COc1cc(SC)ccc1C(=O)Nc1ccccc1C#N	-10%	-36%	25%	2%	3%
C=CCNC(=S)N/N=C/c1ccc(C)cc1C	?	-10%	?	8%	0%
CN(C)c1ccc(/C=C2\C(=O)Nc3ccccc32)cc1	/	?	/	13µM*	/
COc1ccc(Cc2nc3ccc(C(=O)N4CCCC4)cc3o2)cc1OC	-1%	-14%	193%	-4%	7%
CCC(=O)N1CCCc2cc(S(=O)(=O)N3CCC(C(=O)Nc4ccc(C#N)cc4)CC3)ccc21	2%	/	-1%	/	/
O=C(CSc1nc2ccccc2s1)N1c2ccccc2Sc2ccc(C(F)(F)F)cc21	3%	-46%	5µM*	3%	-4%
CC(C)NS(=O)(=O)c1ccc(NC(=S)NC(=O)c2ccc(-c3ccccc3)cc2)cc1	-2%	-26%	3%	-1%	1%
O=C(c1cc([N+](=O)[O-])ccc1N1CCCCC1)N1CCCC1	-29%	1%	12%	0%	-1%
CC1=C(C(=O)Nc2ccc(Cl)cc2)C(c2ccccc2C)n2ncc(C(=O)Nc3ccc(C)cc3)c2N1 (centres undefined)	0%	/	2.8µM*	/	/
CC(C)CNC(=S)N(CCN(C)C)Cc1cc2cc3c(cc2[nH]c1=O)OCCO3	0%	-29%	11%	-3%	16%
CCCCN(CC)CCNC(=O)CCC(=O)Nc1ccc2nc(N3CCN(C)CC3)cc(C)c2c1	372%	-8%	?	-2%	11%
CN(C)CCN(Cc1cc2cc3c(cc2nc1Cl)OCO3)C(=O)c1ccco1	-7%	-4%	6%	-1%	17%
CCOC(=O)c1ccc(NC(=S)N(CCN2CCCCCC2)Cc2ccco2)cc1	?	-17%	6.3µM*	1%	8%
O=C(C=Cc1ccccc1O)c1ccccc1O	-16%	-24%	7.9µM*	/	6%
COc1ccccc1NNC(=O)c1cc(C(C)(C)C)nn1Cc1ccccc1	-15%	10µM*	?	9%	11%
Cc1ccc(NC(=O)NCc2c(C)nn(C)c2C)cc1Cl	2%[0.307 µM]	5µM*	15%[0.307 µM]	-1%	7%
CCc1ccc(NC(=O)Nc2cccc(OC)c2)cc1	-6%	?	?	10%	17%
O=C(O)c1sccc1SCc1ccc(Cl)c(Cl)c1	3%	11%	0%	4%	8%
Cc1nn(Cc2c(F)c(F)c(F)c(F)c2F)c(C)c1NC(=O)c1ccc(COc2ccc(Cl)cc2Cl)o1	-15%	-84%	5µM*	?	1%
